Assay results as given in PubChem BioAssay AID1048 (The Scripps Research Institute Molecular Screening Center, 2008).
Out of some 99,000 compounds screened, about 390 (0.39%) were called active. This is one part of a sample in which actives are shown more often than they occur. A number with no mark means an inactive call. Cut-off read from the data, not from the text of the source: active = TR-FRET ratio above about 2000; inactive = the rest.

Assay: signal artefacts in PPARgamma/SRC-3 readout – biochemical, TR-FRET ratio, artefact control for PPARgamma SRC-3 recruitment agonists (AID 1048)
Details: TR-FRET artefact counter-screen, PPARgamma/SRC-3 format; at 8 µM; active compounds read high

**Q.** With `COc1cc(-n2c(=S)[nH]c3ccc(C)cc3c2=O)c(Cl)cc1Cl` as the compound, how does the TR-FRET ratio read?
**A.** Its TR-FRET ratio is 2500 (active).

**Q.** Which TR-FRET ratio does the source give for `O=C(CCNS(=O)(=O)c1ccccc1)Nc1ccc(Cl)cc1C(=O)c1ccccc1` here?
**A.** The TR-FRET ratio was 1450.

**Q.** Which TR-FRET ratio does the source give for `Cc1ccccc1N1C(=O)NC(=O)/C(=C\c2cc(C)n(C)c2C)C1=O` here?
**A.** Its TR-FRET ratio is 1530.

**Q.** For `Cc1cccc(-n2c(O)c(/C=N/N3CCOCC3)c(=O)[nH]c2=S)c1`, which TR-FRET ratio is on record?
**A.** Its TR-FRET ratio is 1680.

**Q.** For `O=C(Cc1ccccc1)N1CCN(C2CCCCCC2)CC1`, which TR-FRET ratio is on record?
**A.** Its TR-FRET ratio is 1380.
